High-throughput results (PubChem)
Nrf2 inh: Nrf2 pathway inhibition; A549 ARE-Fluc reporter, luciferase luminescence, 18-24 h; 2.1% of 360,000 active; Potency, µM (highest dose often 46 µM), inactives show at the top dose activity change, negative = inhibition, usual class: inhibitors; also: potency is read from the fitted curve at half-maximal effect; % is scaled to controls: 0 for no effect and ±100 for the full control effect; nearly all actives have a fitted effect of over 60% in size
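Two sequential reads on A549 ARE_Fluc cells exposed to compound for 18-24 h: a CellTiter-Fluor fluorescence read for viability, then a luciferase luminescence read for Nrf2/ARE activity.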
Nrf2 activator: activators of Nrf2 (ARE) signaling | Potency, µM (doses to about 46.1 µM), without a hit: at the highest dose activation, actives largely listed as activators | 0.31% of 410,000 active | AREc32 ARE-luciferase reporter (MCF7-derived line), luminescence, 24 h; also: potency is read from the fitted curve at half-maximal effect; % of control where 0% means no effect; nearly all actives have a fitted effect of over 65% in size
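ARE activation measured as luciferase luminescence (Steady-Glo, 30 min RT) in AREc32_Fluc cells after 24 hr compound exposure at 37 deg C, 5% CO2; cells seeded overnight at 1000/well in OPTI-MEM, 5% FBS.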
LDHA block: inhibitors of human lactate dehydrogenase A | 0.15% of 480,000 active | purified LDHA, NADH/diaphorase-resazurin fluorescence; active compounds read low | AID 1347041 | P00338 | activity change, % (values are at about 110 or 230 µM); in the data active = activity change below about -30%; inconclusive = mostly about -25% to -30%;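 also: plate controls were DMSO wells for no effect and wells without enzyme for full effect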
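Resorufin fluorescence (ex540/em590), read at 0 and 20 min after diaphorase/resazurin addition, reports the NADH left after a 5 min room-temperature reaction of 2 nM human LDH5 with 0.06 mM NADH and 0.2 mM pyruvate.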
A549 viability: counter-screen for Nrf2 inhibitors: cytotoxicity in A549 cells; A549 ARE-Fluc cells, CellTiter-Fluor viability, 18-24 h; AID 504648; Potency, µM (top dose mostly 46 µM), for the others: at the highest dose activity change, negative = cytotoxicity, most hits filed as inhibitors; 0.16% of 390,000 active; also: potency is read from the fitted curve at half-maximal effect; % is scaled to controls: 0 for no effect and ±100 for the full control effect
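Cytotoxicity counterscreen: CellTiter-Fluor fluorescence was measured in A549 ARE_Fluc cells after 18-24 h of compound exposure in a concentration series. The subsequent BugLite luminescent read reports ARE-luciferase activity.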
12-LOX inh: blocks human arachidonate 12S-lipoxygenase | P18054 | purified 12hLO, xylenol orange hydroperoxide absorbance | Potency, µM (series often up to 108 µM), for inactives: at the highest dose activity change, negative = inhibition, usual class: inhibitors | 1.1% of 580,000 active; also: potency is read from the fitted curve at half-maximal effect; % is scaled to controls: 0 for no effect and ±100 for the full control effect
Target sequence (P18054 whole entry, looked up): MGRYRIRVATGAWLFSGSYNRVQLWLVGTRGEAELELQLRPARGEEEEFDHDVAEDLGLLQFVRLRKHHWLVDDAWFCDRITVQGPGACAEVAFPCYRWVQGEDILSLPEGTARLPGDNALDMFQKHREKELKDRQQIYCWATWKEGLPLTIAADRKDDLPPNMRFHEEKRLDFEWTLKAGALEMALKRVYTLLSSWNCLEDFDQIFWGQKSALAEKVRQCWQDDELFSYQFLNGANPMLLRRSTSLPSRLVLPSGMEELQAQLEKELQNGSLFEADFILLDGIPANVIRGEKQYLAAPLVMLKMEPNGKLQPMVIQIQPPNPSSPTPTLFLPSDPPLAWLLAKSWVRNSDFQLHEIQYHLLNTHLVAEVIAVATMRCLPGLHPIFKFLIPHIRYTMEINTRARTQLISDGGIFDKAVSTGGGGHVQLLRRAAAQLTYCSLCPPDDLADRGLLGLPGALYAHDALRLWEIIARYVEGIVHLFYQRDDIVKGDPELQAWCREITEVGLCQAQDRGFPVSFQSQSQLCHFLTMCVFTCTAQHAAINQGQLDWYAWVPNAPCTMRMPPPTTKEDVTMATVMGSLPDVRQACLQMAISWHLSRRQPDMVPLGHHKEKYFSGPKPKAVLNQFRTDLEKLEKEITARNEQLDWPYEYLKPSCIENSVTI
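Purified human 12hLO at 150 nM in 25 mM Hepes, 0.01% Triton X-100, pH 7.0, preincubated 15 min at room temperature with compound. Reaction started with 40 uM arachidonic acid, 30 min at room temperature. Hydroperoxide measured by Fe-xylenol orange, 573/405 nm absorbance ratio.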
mIDH1 inhibitor: human IDH1 R132H inhibition; O75874; IDH1-R132H enzyme, NADPH consumption, diaphorase/resazurin fluorescence; Potency, µM (highest dose often 76.6 µM), for the others: top-dose activity change, negative = inhibition, most hits filed as inhibitors; 0.093% of 390,000 active; also: potency is read from the fitted curve at half-maximal effect; % is scaled to controls: 0 for no effect and ±100 for the full control effect; nearly all actives have a fitted effect of over 65% in size
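IDH1-R132H (0.5 ug/mL dispensed) in pH 7.5 Tris buffer was preincubated 30 min with compound, then given a substrate mix of 0.016 mM NADPH and 2 mM alpha-KG for 80 min at room temperature; remaining NADPH was read by diaphorase/resazurin fluorescence.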
An asterisk follows results filed as active; ? = inconclusive; . = no result given; ! = repeats disagree. Sampled rows, rich in hits. Any-hit rate of the full collection: about 2.7%. Unless noted, calls follow the shape of the dose curve; as a rule, active = well fitted curve in the direction sought with a large enough effect; inconclusive = small, poorly fitted or top-dose-only effect, or another doubt; inactive = no such curve, though single readings can be large; an effect the other way counts as inactive or inconclusive.

SMILES	Nrf2 inh	Nrf2 activator	LDHA block	A549 viability	12-LOX inh	mIDH1 inhibitor
O=Cc1[nH]c2ccccc2c1N(C(=O)CCl)c1ccc([N+](=O)[O-])cc1	-10%	11%	-3	-7%	40µM*	-4%
CCCCCCCCn1ccc(=N)cc1	-23%	-2%	-8	0%	?	5%
O=C(CCCN1C(=O)NC2(CCCC2)C1=O)Nc1cnc2ccccc2c1	.	.	15	.	5%	.
O=C(CCc1c[nH]c2ccccc12)Oc1ccc2ccc(=O)oc2c1	.	.	13	.	?	.
O=S(=O)(N1CC=C(c2c[nH]c3ccccc23)CC1)N1CCCCC1	.	.	-12	.	?	.
CCOC(=O)N1CCN(C(=O)c2ccc(S(=O)(=O)Nc3ccc(C)cc3)cc2)CC1	10µM*	0%	-7	-16%	-41%	2%
COc1ccccc1/C=C1\Oc2cc(OS(C)(=O)=O)ccc2C1=O	.	.	4	.	1%	.
O=C1CCCC2=C1C(c1ccc(Cl)cc1)C1=C(CCCC1=O)O2	.	.	1	.	?	.
COc1ccc(C(=O)NCC(c2ccco2)N2CCc3ccccc3C2)cc1 (stereo not given)	1%	0%	-4	-4%	?	2%
COc1ccc(-n2nnc(C(=O)OCc3ccc(C)cc3C)c2C)cc1	.	.	-8	.	124%	.
O=C(/C=C/c1ccc(Cl)cc1)c1cc2ccccc2oc1=O	.	.	2	.	-27%	.
COc1ccc(C(C(=O)NCc2ccccc2)n2c(=O)c(-c3ccco3)nc3ccccc32)cc1 (stereo not given)	.	.	-3	.	40µM*	.
C/C(=N\NC(=O)c1ccc(Cl)c(Cl)c1)c1ccc(Br)s1	7.3µM*	0%	-4	-11%	14%	4%
CCN(Cc1ccccc1)C(=O)c1ccc(NC(=O)c2ccc(OC)cc2)cc1	23µM*	0%	-12	-15%	6%	-7%
CC1CCN(Cc2c(C(=O)N/N=C/c3ccc(C(F)(F)F)cc3)nnn2-c2nonc2N)CC1	26µM*	0%	-2	?	1%	-7%
COc1ccc(C(=O)Oc2ccc(C(=O)c3ccc(OC)cc3)cc2)cc1	.	.	-5	.	7%	.
COc1ccc(C(=O)Nc2ccc(C)c(S(=O)(=O)N3CCCCCC3)c2)cc1	21µM*	2%	-1	-19%	0%	18%
O=[N+]([O-])c1cccc(N=Nc2ccc(O)cc2O)c1	?	?	5	?	20µM*	17%
CN(CCCNC(=O)c1cccc2[nH]ncc12)Cc1ccccc1	.	.	-1	.	2%	.
CN(C)c1nc(=NCc2ccco2)ss1	-1%	20%	-1	0%	.	-5%
O=C(Nc1ccn(Cc2c(F)c(F)c(F)c(F)c2F)n1)c1cccc(Cn2cc([N+](=O)[O-])cn2)c1	18µM*	8%	-10	-19%	-18%	-1%
Fc1ccc(OCc2nnc3sc(COc4ccc(Cl)cc4)nn23)cc1	.	.	4	.	0%	.
CCC(C)c1ccc(NC(=O)c2ccc(SC)cc2OC)cc1 (stereo not given)	.	.	6	.	-2%	.
Cc1cc(C(=O)N2CCCCC2)cs1	.	.	3	.	56%	.
CC(=O)Nc1ccccc1-c1c(C)nn2c1N(CCCc1ccccc1)CCC2	.	.	.	.	16µM*	.
SMILES	Nrf2 inh	Nrf2 activator	LDHA block	A549 viability	12-LOX inh	mIDH1 inhibitor
COCCn1c(SCC(=O)Nc2cccc(S(N)(=O)=O)c2)nc2cc(Cl)ccc2c1=O	-20%	0%	-4	-10%	2%	-17%
S=c1[nH]nc(COc2ccc3ccccc3c2)o1	10%	-1%	-11	-1%	40µM*	-3%
O=C(COc1ccc(-n2cnnn2)cc1)N1CCN(S(=O)(=O)c2ccc3ccccc3c2)CC1	.	.	6	.	45µM*	.
Cc1nc2c(c(C)c1CCC(=O)NCCN1CCCCCC1)c(=O)n(C)c(=O)n2C	.	.	-18	.	-3%	.
O=C(NCC(c1cccs1)N1CCOCC1)c1cc2ccccc2oc1=O (stereo not given)	-5%	4%	-16	-5%	18µM*!	-4%
Cc1nn(-c2ccc(Cl)cn2)c2c1C(=O)CC(C)(C)C2Br (stereo not given)	-26%	8%	6	4%	-3%	-3%
O=C(Nc1ccc(S(=O)(=O)N2CCOCC2)cc1)c1ccc(S(=O)(=O)N2CCOCC2)cc1	?	0%	-1	7%	-1%	13%
Cc1cccc([C@H]2[C@@H]3C=CCC[C@@H]3C(=O)N2Cc2ccccc2)c1	3%	5%	2	-4%	28µM*	-9%
Cc1ccc(/C(C#N)=C\c2cc(C)n(C)c2C)cc1	.	.	0	.	?	.
Cc1cccnc1NC(=O)CNC(=O)c1cccs1	8%	0%	2	-1%	4%	2%
Cc1ccc(NS(=O)(=O)c2ccc(C(=O)N3CCCCCCC3)cc2)cc1	21µM*	0%	-5	-7%	?	-6%
N#C/C(=C\c1ccc(O)c(O)c1)C(=O)Nc1ccccc1	?	6%	-6	-19%	50µM*	-10%
S=C(Nc1ccccn1)Nc1ccccc1Cl	?	?	-1	3%	35µM*	3%
CC1CCN(C(=O)N2c3ccccc3Sc3ccccc32)CC1	.	0%	-3	-12%	-22%	2%
CSc1cccc(NC(=O)CCc2ncc(-c3ccc(F)cc3F)o2)c1	.	.	-7	.	12%	.
Cc1ccc(-n2ccc(=O)c(C(=O)Nc3ccc(S(=O)(=O)Nc4onc(C)c4C)cc3)n2)cc1	-7%	-2%	-62*	0%	?	-6%
CCOC(=O)C1=C(C)N(C)C(=O)N(C)C1c1ccc(F)cc1F (stereo not given)	.	.	11	.	2%	.
CS(=O)(=O)N1CCC(NS(=O)(=O)c2ccccc2F)CC1	.	.	-3	.	1%	.
Nc1ccccc1C1CC1(Cl)Cl (stereo not given)	.	.	12	.	-7%	.
CC1Cc2cc(S(=O)(=O)N3CCN(c4cccc(Cl)c4)CC3)ccc2N1C(=O)C1CC1 (stereo not given)	?	-1%	-2	2%	-7%	-1%
N#Cc1c(-c2ccncc2)cc(-c2ccc(F)cc2)nc1N	-21%	0%	-2	-1%	-10%	1%
O=c1c2cc(F)ccc2sn1-c1ccccc1Cl	.	?	-43*	.	0.45µM*	0%
